High-throughput results (PubChem)
Luc counter = blocks Kinase-Glo luciferase, a counter-screen artifact; Q27757; Kinase-Glo luciferase, ATP luminescence, 8 min; Potency, µM (titrated, usually from 38.3 µM), hits mostly inhibitors; actives 0.28% (n = 200,000); AID 1379; also: nearly all actives have a fitted effect of over 60% in size
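Recombinant Kinase-Glo luciferase, 10 uM ATP (linear range), luciferin; imidazole pH 7.2 / KCl / MgCl2 / Tween / BSA buffer; 8 min RT; luminescence.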
Gal4-VP16 FLuc = inhibits Gal4-VP16 luciferase reporter, ROR gamma counter-screen | actives 3.5% (n = 310,000) | Potency, µM (series often up to 53.6 µM), most hits filed as inhibitors | AID 2546 | Drosophila S2 Gal4-VP16 UAS-luciferase, luminescence, 20 h;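 also: Gal4-VP16 expression switched on by copper sulfate through the metallothionein promoter; nearly all actives have a fitted effect of over 50% in size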
RORg inh = ROR gamma (mouse) transcription inhibition. Drosophila S2 Gal4-RORgamma UAS-luciferase reporter, 20 h. Potency, µM (series often up to 53.6 µM), most hits filed as inhibitors. actives 5.4% (n = 310,000). AID 2551; also: nearly all actives have a fitted effect of over 60% in size
Target sequence (P51450 whole entry, looked up, the tested form may be a part): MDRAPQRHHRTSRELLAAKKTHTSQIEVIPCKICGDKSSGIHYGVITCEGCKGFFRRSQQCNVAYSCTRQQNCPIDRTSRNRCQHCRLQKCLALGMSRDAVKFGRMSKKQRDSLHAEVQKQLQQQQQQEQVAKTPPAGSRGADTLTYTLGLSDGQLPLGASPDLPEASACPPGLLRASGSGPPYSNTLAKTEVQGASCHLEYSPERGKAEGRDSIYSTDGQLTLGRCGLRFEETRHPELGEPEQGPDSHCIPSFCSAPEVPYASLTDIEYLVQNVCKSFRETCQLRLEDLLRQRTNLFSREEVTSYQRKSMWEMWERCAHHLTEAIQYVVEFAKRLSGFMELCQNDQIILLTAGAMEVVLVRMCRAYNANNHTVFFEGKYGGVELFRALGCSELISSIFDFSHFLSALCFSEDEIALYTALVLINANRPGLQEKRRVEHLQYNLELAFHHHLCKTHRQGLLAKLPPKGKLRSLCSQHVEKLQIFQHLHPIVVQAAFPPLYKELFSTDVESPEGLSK
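Drosophila Schneider cells stably carrying a metallothionein-driven Gal4 DBD–ROR gamma fusion and a UAS-Photinus luciferase reporter were exposed to compound for 1 hr, then induced with copper sulfate (700 uM final) for 20 hr at ambient temperature before luminescence reading.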
Hits are given with their value; i = inactive; ? = inconclusive; nt = not tested or not shown; [ ] = dose if it differs, or a comment. Most compounds without a hit are left out; they make up all but 6.4% or so of the library. Calls follow the shape of the dose curve; as a rule, active = well fitted curve in the direction sought with a large enough effect; inconclusive = small, poorly fitted or top-dose-only effect, or another doubt; inactive = no such curve, though single readings can be large; an effect the other way counts as inactive or inconclusive.

SMILES	Luc counter	Gal4-VP16 FLuc	RORg inh
CN(C(=O)CSc1ncnc2scc(-c3ccccc3)c12)C1CCS(=O)(=O)C1 (stereo not given)	i	i	?
COc1cc(OC)cc(C(=O)Nc2nnc(-c3cccnc3)o2)c1	i	4.47µM	1.41µM
COc1cccc(/C(O)=C/c2nc3ccc(C(=O)NCCc4cccc(C)c4)cc3[nH]c2=O)c1	i	?	i
O=c1c(Cl)c(Cl)cnn1-c1ccccc1	i	11.2µM	10µM
CCOc1ccccc1C(=O)NCC(=O)NCCc1ccc(S(N)(=O)=O)cc1	nt	i	i
CCc1cccc(C)c1NC(=O)CO/N=C(\N)CC(=O)NC1CCCCC1	i	i	i
C=C(C)CNC(=S)NN=C1c2ccccc2-c2ccccc21	i	?	3.2µM
COc1ccc(CCNC(=O)C(=O)NCC2OCCN2S(=O)(=O)c2ccc(Br)cc2)cc1OC (stereo not given)	i	7.9µM	?
O=C(C[n+]1ccccc1)Nc1ccccc1[N+](=O)[O-]	nt	i	i
CCOC(=O)c1cnn(-c2nc(C)cc(C)n2)c1N	i	i	i
CC(C)(CC(=O)O)CC(=O)N1CCN(c2cc(C(F)(F)F)nc3ccccc23)CC1	nt	i	i
Cc1[nH]c2ccccc2c1/C=C/C(=O)c1ccccc1	i	i	?
COC(CNC(=O)c1ccc(CS(=O)(=O)c2ccc(Br)cc2)o1)OC	nt	i	i
COc1ccc(NC(=O)N2CCN(c3ccc([N+](=O)[O-])cc3)CC2)cc1	i	i	i
NC(=O)C1CC12c1ccccc1-c1ccccc12 (stereo not given)	nt	i	i
CC(=O)NCCOc1cccc2cccnc12	i	i	i
Cc1ccc(NC(=S)NCCN(C2CCCCC2)C2CCCC2)cc1	i	i[10 µM]	11µM
CSc1nc2sc3c(c2c(=O)[nH]1)CCC3	i	i	i
Cc1ccc2c(Cl)cc(Cl)c(OCC(=O)Nc3cccc(S(N)(=O)=O)c3)c2n1	i	?	14.1µM
Cc1nnc(NC(=O)c2sc3ccccc3c2Cl)s1	i	8.9µM	?
COc1ccc(-c2c(C3C4C=CCCC4(C)C(=O)N3Cc3ccccc3)ccc3ccccc23)cc1 (stereo not given)	nt	i	i
Cc1cc(Cl)c(C(=O)Nc2cccc(C(F)(F)F)c2)c(C)n1	nt	i	i
S=C(Nc1cccc(Cl)c1Cl)N1CCCC1	nt	i	i
CSCC(=O)N1CCc2ccc(NC(=O)c3ccccc3Cl)cc2C1	nt	i	i
S=c1nc2c(n[nH]1)c1ccccc1n2CCc1ccccc1	nt	1.41µM	2.24µM
SMILES	Luc counter	Gal4-VP16 FLuc	RORg inh
Nc1ccccc1C(=O)NNC(=O)C(=O)/C=C(\O)c1ccccc1	nt	?	11µM
CC1(c2cccc(Br)c2)NC(=O)N(CC(=O)Nc2ccc(F)cc2)C1=O (stereo not given)	nt	i	i
Cc1ccc(-n2nnnc2C(Cl)(Cl)c2nnnn2-c2ccc(C)cc2)cc1	i	7.08µM	17.8µM
FC(F)(F)c1ccccc1C1C2=C(Nc3ncnn31)c1ccccc1CCC2 (stereo not given)	i	4.47µM	i
c1ccc(-c2noc(-c3ccc4c(c3)OCO4)n2)cc1	10µM	i	i
c1ccc(-c2c[n+]3c(n2-c2ccccc2)CCC3)cc1	nt	i	i
CN(C)c1ccc(/C=N/OC(=O)Nc2ccccc2Cl)cc1	nt	i	i
Nc1c(Cl)ncnc1N/N=C/c1cccnc1	nt	i	i
Cc1c(CCC(=O)N[C@@H](C)C(=O)O)c(=O)oc2cc3oc4c(c3cc12)CCCC4	nt	?	i
COc1cc2c(cc1NC(=O)Nc1ccccc1)oc1ccccc12	i	i	?
O=c1c2c(nc3nc(NCc4cccc(Cl)c4)[nH]n13)CCC2	i	i	i
Cc1cc(N2CCCCC2)n2ncc(-c3ccc(Cl)cc3)c2n1	i	?	i
COc1ccc2c(c1)O[C@@H](c1ccc3c(c1)OCO3)[C@H](OC(=O)NCCOc1ccccc1)C2=O	i	i	i
CNC(=O)C1(C(F)(F)F)CC(CCCO)CCCO1 (stereo not given)	nt	i	i
CCCOc1ccc(/C=C2/C(=O)ON=C2C)cc1Cl	nt	i	i
Cc1ccc(NC(=S)NC(=O)c2ccc(-c3ccc(Cl)cc3)o2)c(O)c1	i	i	i
CCn1nnc2cc(C(=O)NCCc3ccccc3F)ccc21	nt	11µM	?
COc1ccc(C(=O)NC2CCN(Cc3c(F)cccc3Cl)CC2)cc1OC	nt	i	i
Cc1ccc(/C=N/n2c(C3CCCCC3)n[nH]c2=S)s1	i	3.2µM	3.2µM
Cc1ccc(NS(=O)(=O)c2ccc(NC(=O)c3cccs3)cc2)c(C)c1	i	i	?
CCc1ccc(/C=N\NC(=O)c2ccc(Br)o2)s1	i	5µM	1.6µM
Cc1ccnc(NC(=O)c2sc3cc(Cl)ccc3c2Cl)c1	i	?	2µM
COc1ccccc1C(=O)NCCC(=O)Nc1ccc(OC(F)(F)F)cc1	nt	i	i
C=C(C)c1cccc(C(C)(C)NC(=O)N2CCC(C(N)=O)CC2)c1	i	i	i
